Unmarked numbers belong to inactive results. The rule behind the calls is not given here.
What follows are compounds tested against Pantothenate synthetase (Mycobacterium tuberculosis (strain ATCC 25618 / H37Rv)) (UniProt P9WIL5) (assay: Coupled enzyme confirmation of inhibitors against recombinant Mtb PanC (AID 375;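 note: 0% = full reaction with vehicle and 100% = no enzyme background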)). Conditions: coupled enzyme assay; at 10 µM, hits give high values.
Chain of Pantothenate synthetase (Mycobacterium tuberculosis (strain ATCC 25618 / H37Rv)) (P9WIL5 whole entry, looked up): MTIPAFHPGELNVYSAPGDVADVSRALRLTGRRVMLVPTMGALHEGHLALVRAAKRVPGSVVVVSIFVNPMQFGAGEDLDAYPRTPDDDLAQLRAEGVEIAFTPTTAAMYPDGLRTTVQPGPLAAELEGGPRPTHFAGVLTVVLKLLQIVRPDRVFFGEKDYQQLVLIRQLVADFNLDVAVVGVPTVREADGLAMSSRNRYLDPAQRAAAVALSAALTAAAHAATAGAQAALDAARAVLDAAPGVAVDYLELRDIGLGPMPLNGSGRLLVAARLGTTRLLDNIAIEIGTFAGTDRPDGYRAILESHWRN

| Compound | inhibition |
| --- | --- |
| O=C(Nc1ccccc1C(=O)N1CCCCCC1)c1cccc(S(=O)(=O)N2CCOCC2)c1 | 5% |
| Cc1nc2ccc(NC(=O)N3CCOCC3)cc2s1 | 4% |
| Cc1nc(CNS(=O)(=O)c2cccc(F)c2)cs1 | 0% |
| NC(=O)c1cccc(S(=O)(=O)N2CCCCC2)c1 | 0% |
| CCCCOC(=O)CSc1nc2c(cc1C#N)C(=O)CC(C)(C)C2 | 0% |
| COc1ccc2c(c1)c(CC(=O)OCC(=O)O)c(C)n2C(=O)c1ccc(Cl)cc1 | 0% |
| O=c1[nH]c(/C(=N\O)c2ccccc2)no1 | 0% |
| Cc1ccc(NC(=O)CC2C(=O)NC3CCCCC3N2C(=O)c2ccc(F)cc2)cc1C (stereo not given) | 4% |
| Cn1cccc1Cc1nnc(SCC(=O)N2CCOCC2)n1-c1ccc(F)cc1 | 0% |
| CC(C)c1nccn1S(=O)(=O)c1cc(Cl)ccc1Cl | 0% |
| CCc1cc2c(CN3CCN(CCO)CC3)cc(=O)oc2cc1O | 0% |
| Cn1cnc2cc(NC(=O)c3ccc(Cl)cc3)ccc21 | 0% |
| Cc1cc(C)c(S(=O)(=O)N(C)CC(N)=O)c(C)c1 | 0% |
| Cc1[nH]c(=O)[nH]c(=O)c1S(=O)(=O)N1CCCC(C(=O)NCc2ccco2)C1 (stereo not given) | 5% |
| O=C(OCN1C(=O)c2ccccc2C1=O)C1CCCCC1 | 1% |
| CCN(CC)C1CCCCC1NS(=O)(=O)c1ccc(Cl)cc1 (stereo not given) | 0% |
| Cc1cc(=O)n2[nH]c(-c3ccc(Cl)cc3)cc2n1 | 0% |
| CCOC(=O)c1c(C)[nH]c(C)c1C(=O)COC(=O)CNC(=O)c1ccc(OCC)cc1 | 0% |
| COc1cccc(OC)c1C(=O)N1CCOCC1 | 12% |
| O=C(CSc1nnc(-c2ccncc2)n1-c1ccc(F)cc1)NC(=O)NCc1ccco1 | 0% |

| Compound | inhibition |
| --- | --- |
| CN(C)CC(C(=O)c1ccccc1)c1ccccc1 (stereo not given) | 4% |
| c1ccc(-c2nnc(SCc3nc4ccccc4[nH]3)o2)cc1 | 0% |
| Fc1ccc(-c2nnc(CN3CCN(c4ncc(C(F)(F)F)cc4Cl)CC3)o2)cc1 | 0% |
| COc1ccc(Cn2nnnc2C(c2cc3cc(C)cc(C)c3[nH]c2=O)N2CCOCC2)cc1 (stereo not given) | 0% |
| CCOc1ccc(C2C(C(=O)OC)=CN(CCOC)C=C2C(=O)OC)cc1 | 4% |
| CCOC(=O)CN1CC23C=CC(O2)C(C(=O)Nc2ccc(C(C)=O)cc2)C3C1=O (stereo not given) | 6% |
| COc1ccccc1OCCSc1nc2ccccc2c(=O)[nH]1 | 0% |
| CC1(C)CNC(=O)c2sc(N3CCOCC3)nc2C1 | 0% |
| CCSc1oc(-c2cccs2)nc1S(=O)(=O)c1ccccc1 | 4% |
| CCOCCCNC(=O)CCNS(=O)(=O)c1ccc(C)cc1 | 2% |
| Cc1occc1-c1nnc(SCC(=O)c2ccc(F)cc2)n1Cc1ccco1 | 3% |
| Cc1ccc(-c2noc(CN3C(C)CCCC3C)n2)cc1 (stereo not given) | 0% |
| Cc1nc(CNS(=O)(=O)c2cc(C)c(C)cc2C)cs1 | 1% |
| c1ccc(-c2cc(N3CCCCC3)ncn2)cc1 | 0% |
| O=c1/c(=C/c2ccco2)sc2nc(-c3ccccc3Br)nn12 | 0% |
| Cc1ccc(-n2nnnc2SCC(=O)c2cc(C)n(-c3cc(C)on3)c2C)cc1 | 4% |
| COc1ccc2c(c1)C1(C)CC(C)(C)N2C(=O)N1c1ccccc1 (stereo not given) | 4% |
| c1ccc(CC2CCN(Cc3nc(-c4ccccc4)no3)CC2)cc1 | 3% |
| COC(=O)c1ccc(NC(=O)Cn2nnc3ccccc32)cc1 | 0% |
| Cc1ccc(S(=O)(=O)C2(C(=O)Nc3cccnc3)CC2)cc1 | 1% |

— PubChem BioAssay
